Assay results as given in PubChem BioAssay (Tox21).
Inconclusive results are not listed. Calls of active or inactive are those of the source. Unless noted, the call rests on the fitted dose curve.

Key:
[1] = Nuclear factor erythroid 2-related factor 2/antioxidant responsive element (Nrf2/ARE) small molecule agonists: qHTS cell viability counter screen in human keratinocytes (AID 1919968; active means well fitted curve in the direction sought with a large enough effect in the repeat runs; an effect the other way counts as inactive or inconclusive; further: nearly all actives have a fitted effect of over 55% in size)
Outline: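 CellTiter-Fluor fluorescence, read 1 h after reagent, gave viability in the same wells as the ARE-luciferase assay. KeratinoSens cells (1,500/well) had 23 h compound exposure at 37 C/5% CO2 following 5 h plating.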

[2] = Nuclear factor erythroid 2-related factor 2/antioxidant responsive element (Nrf2/ARE) small molecule agonists: luciferase reporter gene qHTS assay in human keratinocytes (AID 1919969); further: nearly all actives have a fitted effect of over 35% in size
[3] = target: Gonadotropin-releasing hormone receptor (Homo sapiens) (UniProt P30968); assay: Human gonadotropin-releasing hormone receptor (GnRHR) small molecule agonists, calcium flux assay in GnRHR-HEK293 cells (AID 1920063); further: nearly all actives have a fitted effect of over 35% in size
Chain of Gonadotropin-releasing hormone receptor (Homo sapiens) (P30968 whole entry, looked up): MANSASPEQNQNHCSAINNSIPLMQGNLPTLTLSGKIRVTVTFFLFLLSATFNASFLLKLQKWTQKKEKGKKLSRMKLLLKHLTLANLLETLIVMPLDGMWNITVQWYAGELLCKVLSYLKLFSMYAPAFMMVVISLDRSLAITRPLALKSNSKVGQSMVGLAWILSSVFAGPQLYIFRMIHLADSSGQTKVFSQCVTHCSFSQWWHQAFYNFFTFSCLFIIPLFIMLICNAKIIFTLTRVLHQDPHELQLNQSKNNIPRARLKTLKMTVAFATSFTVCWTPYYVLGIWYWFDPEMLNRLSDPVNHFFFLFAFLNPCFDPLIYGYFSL
Outline: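 Agonist mode: compounds at 15 concentrations, in triplicate, went onto calcium dye-loaded GnRHR-HEK293 cells. Intracellular calcium was then followed as 480/540 nm fluorescence at 1 s intervals over 3 min.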

[4] = target: KiSS-1 receptor (Homo sapiens) (UniProt Q969F8); assay: Human kisspeptin (KISS1R) small molecule agonists, calcium flux assay in KISS1R-HEK293 cells (AID 1920064; active means well fitted curve in the direction sought with a large enough effect in the repeat runs; an effect the other way counts as inactive or inconclusive)
Chain of KiSS-1 receptor (Homo sapiens) (Q969F8 whole entry, looked up): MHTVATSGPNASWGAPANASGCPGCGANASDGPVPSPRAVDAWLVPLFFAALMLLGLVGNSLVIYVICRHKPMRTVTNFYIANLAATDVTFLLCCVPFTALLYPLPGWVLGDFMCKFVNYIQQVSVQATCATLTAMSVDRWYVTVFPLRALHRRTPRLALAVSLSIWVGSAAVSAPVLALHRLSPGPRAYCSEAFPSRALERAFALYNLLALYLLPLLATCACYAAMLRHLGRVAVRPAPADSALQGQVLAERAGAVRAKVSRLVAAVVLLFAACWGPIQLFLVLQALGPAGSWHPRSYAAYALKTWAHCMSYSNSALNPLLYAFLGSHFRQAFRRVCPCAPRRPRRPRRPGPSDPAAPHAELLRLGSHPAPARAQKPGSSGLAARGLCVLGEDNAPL
Outline: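 Agonist mode: intracellular calcium rise tracked at 1 s intervals over 3 min (480/540 nm) immediately after compound addition to dye-loaded KISS1R-HEK293 stable cells. Each compound tested at 15 concentrations in triplicate.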

[5] = G protein-coupled receptor (GPCR) small molecule agonists, calcium flux assay: HEK293 wild type cell line counter screen (AID 1920065)
Outline: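 Calcium flux counter screen: compound added in agonist mode at 15 concentrations in triplicate to dye-loaded parental HEK293 cells. Fluorescence (480/540) read kinetically for 3 min; ATP served as positive control.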

[6] = p53 small molecule agonists, cell-based qHTS assay with human liver microsomes: qHTS cell viability counter screen (AID 1963579); further: nearly all actives have a fitted effect of over 45% in size
Outline: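 Viability of p53RE-bla cells is measured as CellTiter-Glo luminescence following a 16 h, 37 C incubation with compound, liver microsomes from human donors and NADPH.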

[7] = p53 small molecule agonists, cell-based qHTS assay with rat liver microsomes: qHTS cell viability counter screen (AID 1963580); further: nearly all actives have a fitted effect of over 45% in size
Outline: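 Counter screen for cytotoxicity under metabolic activation: rat liver microsomes and NADPH, 0.5 mg/mL final each, added with compounds to p53RE-bla HCT-116 cells; 16 h at 37 C, then ATP luminescence read.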

[8] = p53 small molecule agonists, cell-based qHTS assay: qHTS cell viability counter screen (AID 1963581); further: nearly all actives have a fitted effect of over 45% in size
Outline: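 Counter screen read by CellTiter-Glo luminescence (ATP content, 30 min at room temperature), run in the same wells as the beta-lactamase reporter read. HCT-116 p53RE-bla cells saw compounds for 16 h at 37 C.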

[9] = target: 5-hydroxytryptamine receptor 2A (Homo sapiens) (UniProt P28223); assay: 5-hydroxytryptamine receptor 2A (HTR2A) small molecule antagonists, cell-based qHTS assay (AID 1963586); further: nearly all actives have a fitted effect of over 45% in size
Chain of 5-hydroxytryptamine receptor 2A (Homo sapiens) (P28223 whole entry, looked up): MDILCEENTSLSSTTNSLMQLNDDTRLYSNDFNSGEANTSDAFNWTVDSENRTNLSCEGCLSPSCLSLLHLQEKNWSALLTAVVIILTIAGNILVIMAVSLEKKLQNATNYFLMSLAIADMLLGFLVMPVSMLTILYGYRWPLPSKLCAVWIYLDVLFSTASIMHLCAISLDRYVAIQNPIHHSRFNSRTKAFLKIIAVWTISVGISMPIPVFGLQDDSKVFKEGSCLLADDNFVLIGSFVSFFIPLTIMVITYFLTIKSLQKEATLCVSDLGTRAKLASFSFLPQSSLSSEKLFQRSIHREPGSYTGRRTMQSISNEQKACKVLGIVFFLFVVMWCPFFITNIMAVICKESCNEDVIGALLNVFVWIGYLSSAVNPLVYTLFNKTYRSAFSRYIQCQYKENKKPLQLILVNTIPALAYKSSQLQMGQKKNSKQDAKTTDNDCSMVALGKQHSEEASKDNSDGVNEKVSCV
Outline: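 CHO cells stably expressing human HTR2A were plated for 18 h at 37 C, then loaded with calcium dye for 1 h. Compounds were preincubated 5 min at room temperature before DOI (4 nM solution) was added. Kinetic fluorescence was read for 3 min.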

[10] = target: 5-hydroxytryptamine receptor 2A (Homo sapiens) (UniProt P28223); assay: 5-hydroxytryptamine receptor 2A (HTR2A) small molecule agonists, cell-based qHTS assay (AID 1963587); further: nearly all actives have a fitted effect of over 30% in size
Outline: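 HTR2A-CHO cells, plated 18 h at 37 C/5% CO2, dye-loaded 1 h at 37 C; compounds in DMSO added by pin tool (agonist mode). Intracellular calcium flux read as kinetic fluorescence on FDSS over 2 min at 1 s intervals.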

[11] = target: Muscarinic acetylcholine receptor M1 (Homo sapiens) (UniProt P11229); assay: Cholinergic receptor muscarinic 1 (CHRM1) small molecule antagonists, cell-based qHTS assay (AID 1963588); further: nearly all actives have a fitted effect of over 40% in size
Chain of Muscarinic acetylcholine receptor M1 (Homo sapiens) (P11229 whole entry, looked up): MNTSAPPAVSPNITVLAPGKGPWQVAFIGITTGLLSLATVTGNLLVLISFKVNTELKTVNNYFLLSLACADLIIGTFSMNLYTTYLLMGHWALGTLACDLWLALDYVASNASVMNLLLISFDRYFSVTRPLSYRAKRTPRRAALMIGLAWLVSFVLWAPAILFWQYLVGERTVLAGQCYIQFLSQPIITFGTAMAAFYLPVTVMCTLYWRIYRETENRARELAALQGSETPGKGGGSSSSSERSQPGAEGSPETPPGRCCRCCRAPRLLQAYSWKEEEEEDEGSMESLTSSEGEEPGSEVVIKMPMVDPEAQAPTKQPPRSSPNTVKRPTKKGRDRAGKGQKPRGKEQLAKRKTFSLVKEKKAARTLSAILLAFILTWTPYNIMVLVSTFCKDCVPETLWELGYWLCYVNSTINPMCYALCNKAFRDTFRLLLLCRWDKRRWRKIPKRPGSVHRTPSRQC
Outline: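 Compounds were tested at 15 concentrations in three independent runs. Dye-loaded CHRM1-CHO cells were exposed 5 min at room temperature before stimulation by acetylcholine added at 50nM. Intracellular calcium was read kinetically on FDSS for 3 min.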

[12] = target: Muscarinic acetylcholine receptor M1 (Homo sapiens) (UniProt P11229); assay: Cholinergic receptor muscarinic 1 (CHRM1) small molecule agonists, cell-based qHTS assay (AID 1963589); further: nearly all actives have a fitted effect of over 35% in size
Outline: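 Agonist-mode calcium-flux screen: compounds at 15 concentrations, three independent runs, were pin-transferred onto dye-loaded human CHRM1-CHO cells. Fluorescence was then recorded kinetically every second over minutes.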

[13] = cAMP Responsive Elements (CRE) small molecule agonists, cell-based qHTS assay (AID 1963590)
Outline: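 Agonist mode: compound added to CRE-bla HEK 293T cells (2,000/well, 18 h after plating) for 3 h at 37 C/5% CO2. Reporter activity detected via FRET beta-lactamase substrate, 2 h room-temperature loading.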

[14] = cAMP Responsive Elements (CRE) small molecule antagonists, cell-based qHTS assay (AID 1963591; active means well fitted inhibition curve with a large enough effect in the signal ratio in the repeat runs, not every such curve was filed as active; the % refers to the signal ratio)
Outline: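 Antagonist mode: compounds are added alongside the adenylyl cyclase activator NKH477 (0.25 uM final) to CRE-bla HEK293T cells for 3 h. LiveBLAzer FRET substrate, 2 h at room temperature, reports bla expression.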

[15] = target: Beta-2 adrenergic receptor (Homo sapiens) (UniProt P07550); assay: Adrenergic beta2 receptor (ADRB2) small molecule antagonists, cell-based qHTS assay (AID 1963592); further: series mostly up to about 92 µM; nearly all actives have a fitted effect of over 50% in size
Chain of Beta-2 adrenergic receptor (Homo sapiens) (P07550 whole entry, looked up): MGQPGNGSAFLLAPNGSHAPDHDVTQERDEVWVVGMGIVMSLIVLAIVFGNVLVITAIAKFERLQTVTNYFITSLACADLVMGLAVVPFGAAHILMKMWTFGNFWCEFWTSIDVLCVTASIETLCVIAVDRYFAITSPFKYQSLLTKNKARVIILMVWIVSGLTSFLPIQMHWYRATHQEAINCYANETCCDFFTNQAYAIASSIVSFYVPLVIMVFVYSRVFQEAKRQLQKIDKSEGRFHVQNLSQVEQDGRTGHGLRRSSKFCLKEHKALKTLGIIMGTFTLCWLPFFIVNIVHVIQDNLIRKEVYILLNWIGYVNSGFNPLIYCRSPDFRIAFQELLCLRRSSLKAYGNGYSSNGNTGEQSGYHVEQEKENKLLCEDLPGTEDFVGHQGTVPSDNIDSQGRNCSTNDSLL
Outline: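 Assay format: CHO-ADRB2 cells, 18-20hr seeding at 37C/5% CO2, then compound plus 1nM isoproterenol agonist mix for 0.5hr RT. Homogeneous time-resolved fluorescence cAMP detection after 1hr, expressed as 665/615 nm ratio.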

[16] = target: D(2) dopamine receptor (Homo sapiens) (UniProt P14416); assay: Dopamine D2 receptor (DRD2) small molecule agonists, cell-based qHTS assay (AID 1963594); further: nearly all actives have a fitted effect of over 35% in size
Chain of D(2) dopamine receptor (Homo sapiens) (P14416 whole entry, looked up): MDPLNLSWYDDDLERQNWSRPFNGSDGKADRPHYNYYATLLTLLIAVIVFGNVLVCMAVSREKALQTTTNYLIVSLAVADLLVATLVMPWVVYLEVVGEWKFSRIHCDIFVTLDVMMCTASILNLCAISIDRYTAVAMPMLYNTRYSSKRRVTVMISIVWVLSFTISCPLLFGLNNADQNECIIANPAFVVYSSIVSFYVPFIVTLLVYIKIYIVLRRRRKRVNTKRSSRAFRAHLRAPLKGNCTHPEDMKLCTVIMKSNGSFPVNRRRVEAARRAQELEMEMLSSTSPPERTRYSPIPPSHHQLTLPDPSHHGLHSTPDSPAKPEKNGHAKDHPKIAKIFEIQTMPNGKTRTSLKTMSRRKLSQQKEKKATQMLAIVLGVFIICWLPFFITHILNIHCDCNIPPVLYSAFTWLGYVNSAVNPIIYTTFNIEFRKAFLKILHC
Outline: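 HEK293 cells stably expressing DRD2 were cultured 24 h at 37 C, then given Ro20-1724 (0.1 mM final) and compounds for 10 min at room temperature. NKH477 (200nM) was then added for 30 min. cAMP was read by HTRF.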

[17] = target: D(2) dopamine receptor (Homo sapiens) (UniProt P14416); assay: Dopamine D2 receptor (DRD2) small molecule antagonists, cell-based qHTS assay (AID 1963595; active means well fitted inhibition curve with a large enough effect in the signal ratio in the repeat runs, with a control signal flat; the % refers to the signal ratio)
Outline: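 Readout: HTRF cAMP, cAMP-d2 competing with cellular cAMP for anti-cAMP cryptate, read after 1 h. Cells: DRD2-HEK293. Conditions: 0.1 mM Ro20-1724, 12 nM quinpirole, 200 nM NKH477, 30 min RT.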

[18] = target: Beta-2 adrenergic receptor (Homo sapiens) (UniProt P07550); assay: Adrenergic beta2 receptor (ADRB2) small molecule agonists, cell-based qHTS assay (AID 1963593);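 further: CHO cells stably overexpressing human ADRB2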
Outline: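 CHO cells stably over-expressing ADRB2 were plated overnight at 37C, then dosed with compounds plus a stimulation mix containing 100uM IBMX and 25uM Ro-20-1724 for 0.5hr at room temperature. cAMP was measured by HTRF competition, 1hr.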

Measured: Potency

CCOC(=O)CC(C)C
inactive: [1] | [2] | [3] | [4] | [5] | [6] | [7] | [8] | [9] | [10] | [11] | [12] | [13] | [14] | [15] | [16] | [17]

BrCCOc1ccccc1
inactive: [1] | [2] | [3] | [4] | [5] | [6] | [7] | [8] | [9] | [10] | [11] | [12] | [13] | [14] | [15] | [16] | [17]

COc1ccc(COC=O)cc1
inactive: [1] | [2] | [3] | [4] | [5] | [6] | [7] | [8] | [9] | [10] | [11] | [12] | [13] | [14] | [15] | [16] | [17]

CCC(C)(CCC(C)C)C(=O)O (stereo not drawn)
inactive: [1] | [2] | [3] | [4] | [5] | [6] | [7] | [8] | [9] | [10] | [11] | [12] | [13] | [14] | [15] | [16] | [17]

CC(=O)OC1C2(C)CCC(C2)C1(C)C (stereo not drawn)
inactive: [1] | [2] | [3] | [4] | [5] | [6] | [7] | [8] | [9] | [10] | [11] | [12] | [13] | [14] | [15] | [16] | [17]

O=CN(CCO)CCO
inactive: [1] | [2] | [3] | [4] | [5] | [6] | [7] | [8] | [9] | [10] | [11] | [12] | [13] | [14] | [15] | [16] | [17]

CC(=O)N[C@@H](CCC(=O)O)C(=O)O
inactive: [1] | [2] | [3] | [4] | [5] | [6] | [7] | [8] | [9] | [10] | [11] | [12] | [13] | [14] | [15] | [16] | [17]

CCOc1ccc(NS(=O)(=O)c2ccc(N)cc2)nn1
inactive: [1] | [2] | [3] | [4] | [5] | [6] | [7] | [8] | [9] | [10] | [11] | [12] | [13] | [14] | [15] | [16] | [17]

Cc1nc([N+](=O)[O-])cn1-c1ccc([N+](=O)[O-])cc1
inactive: [1] | [2] | [3] | [4] | [5] | [6] | [7] | [8] | [9] | [10] | [11] | [12] | [13] | [14] | [15] | [18] | [17]
